High-throughput results deposited in PubChem BioAssay by National Center for Advancing Translational Sciences (NCATS).
Rows were chosen to be rich in hits. Some 2.4% of all compounds tested hit in one or more screens of this group.
Cruzain noTriton: qHTS Assay for Promiscuous and Specific Inhibitors of Cruzain (without detergent) | purified cruzain, Z-FR-AMC fluorescence, no detergent | AID 1476, 2009 | 2.3% of 200,000 active | Potency, µM, for inactives: max response, negative = inhibition, hits mostly inhibitors | Cruzipain (Trypanosoma cruzi), P25779;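 note: plate controls were enzyme without inhibitor for no effect and buffer without enzyme for full effect; nearly all actives have a fitted effect of over 40% in size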
Target sequence (P25779 123-467 limits assumed): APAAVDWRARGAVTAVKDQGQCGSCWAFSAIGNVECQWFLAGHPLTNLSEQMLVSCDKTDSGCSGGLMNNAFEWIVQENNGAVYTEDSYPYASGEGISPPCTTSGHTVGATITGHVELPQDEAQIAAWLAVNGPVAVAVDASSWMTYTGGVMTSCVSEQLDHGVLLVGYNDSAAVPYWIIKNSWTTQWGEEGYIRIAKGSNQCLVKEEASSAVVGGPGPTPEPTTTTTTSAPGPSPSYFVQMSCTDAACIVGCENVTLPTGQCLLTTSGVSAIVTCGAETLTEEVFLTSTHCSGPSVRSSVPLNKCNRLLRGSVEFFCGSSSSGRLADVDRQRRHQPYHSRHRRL
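Purified cruzain at 1.5 nM, pre-incubated 15 min with compound at room temperature in 100 mM sodium acetate pH 5.5, 5 mM DTT, 0.00005% Triton X-100. Reaction started with 2 uM Z-FR-AMC; AMC fluorescence increase over 60 s gives rate.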
Cruzain Triton: qHTS Assay for Promiscuous and Specific Inhibitors of Cruzain (with detergent); Cruzipain (Trypanosoma cruzi), P25779; 0.43% of 200,000 active; AID 1478, 2009; Potency, µM, without a hit: max response, negative = inhibition, hits mostly inhibitors; purified cruzain, Z-FR-AMC fluorescence, 0.01% Triton;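 note: plate controls were neutral wells for no effect and buffer without enzyme for full effect; nearly all actives have a fitted effect of over 40% in size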
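15 min RT preincubation of 1.5 nM cruzain with compound, then 2 uM Z-FR-AMC added; kinetic AMC fluorescence, 60 s delta. Triton X-100 0.01%, pH 5.5.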
* hit, by the source's call; u = inconclusive; ! = a repeat was not active. Calls come from the whole dose curve; as a rule, active = well fitted curve in the direction sought with a large enough effect; inconclusive = small, poorly fitted or top-dose-only effect, or another doubt; inactive = no such curve, though single readings can be large; an effect the other way counts as inactive or inconclusive. Potency is the fitted concentration of half-maximal effect.

SMILES	Cruzain noTriton	Cruzain Triton
COc1ccc(Nc2nc(N)nc(N)c2S(=O)(=O)c2ccccc2)cc1	-12%	-8%
CCSc1nnc([C@@H](N)Cc2c[nH]c3ccccc23)o1	7%	2%
Cc1ccc(N2C(=O)CCSC23C(=O)N(Cc2ccccc2)c2ccccc23)cc1F (stereo not drawn)	u	-9%
Clc1ccc(OCCSCc2nc3ccccc3[nH]2)cc1	25µM*	u
CCC(=O)N1CCc2cc(CNC(=O)c3ccc(OC)cc3)ccc21	2%	2%
Cc1cc(C)cc(NC(=O)c2cc(S(=O)(=O)N3CCCCCC3)cn2C)c1	0%	-2%
S=C(NCc1ccc(Cl)c(Cl)c1)Nc1ccc2c(c1)OCO2	-27%	-13%
COc1ccc(C(=O)/C=C/c2cn(CC(O)CN3CCc4ccccc43)c3ccccc23)cc1 (stereo not drawn)	6.3µM*	-3%
S=C=Nc1cccc(NC(=S)NCCCCNC(=S)Nc2cccc(N=C=S)c2)c1	-15%	0%
COc1ccc2c(c1)c1c(c(=O)n(-c3ccccc3)c(=O)n1CC(=O)NCCC1=CCCCC1)n2C	2%	-1%
CCCc1nc(C(C)(C)O)c(C(=O)OCc2oc(=O)oc2C)n1Cc1ccc(-c2ccccc2-c2nn[nH]n2)cc1	u	-1%
CCCCn1c2ccc(F)cc2c2nnc(SCCN3CCCCC3)nc21	u	16µM*
CCCc1ccc(-c2cc(C(=O)Nc3ccc([N+](=O)[O-])cn3)c3ccccc3n2)cc1	25µM*	-4%
Cc1ccc2oc(C(=O)Nc3ccc(S(=O)(=O)N4CCCCC4C)cc3)cc(=O)c2c1 (stereo not drawn)	1%	-3%
O=C(CCSc1nc2ccccc2s1)N/N=C/c1c(O)ccc2ccccc12	13µM*	-2%
COc1c(OC(C)=O)ccc(/C=C/c2ccc3cccc(OCc4ccccc4)c3n2)c1[N+](=O)[O-]	10µM*	-2%
COc1ccc(-c2coc3cc4oc(=O)cc(C)c4cc23)cc1F	-27%	3%
CCOc1ccc(N2C(=O)C3C(c4ccccc4)=NN(c4ccccc4)C3C2=O)cc1 (stereo not drawn)	20µM*	-20%
COCCN(CCOC)S(=O)(=O)c1ccc(C(=O)Nc2nc(C)c(C(C)=O)s2)cc1	21%	-9%
N[C@@H](Cc1cc(I)c(Oc2ccc(O)c(I)c2)c(I)c1)C(=O)O	13µM*!	u
Cc1ccc(-c2nc3ccccc3[nH]2)cc1NC(=O)c1ccc2c(c1)OCO2	u	-2%
Cc1c(CNCc2ccc(Cl)cc2)c(C(=O)O)c(C)n1Cc1ccc(F)cc1	7%	-3%
CCOc1ccc(C2Nc3ccc4ccccc4c3-c3c2c(=O)oc2ccccc32)cc1 (stereo not drawn)	7.9µM*	-13%
O=C(CSc1nc2c(cnn2-c2ccc(F)cc2)c(=O)[nH]1)N1CCCCC1	-13%	-2%
COCCN1C(=O)c2[nH]nc(-c3c(C)cc(C)cc3O)c2C1c1cccc(O)c1 (stereo not drawn)	-3%	-12%
SMILES	Cruzain noTriton	Cruzain Triton
Cc1nc(N2CCN(S(=O)(=O)c3ccc(F)cc3)CC2)c2c(C)c(C)sc2n1	-12%	-3%
CCC(=O)Nc1nonc1-c1nc2ccccc2n1Cc1ccccc1	1%	-9%
C[C@@H](NC(=O)/C(C#N)=C/c1ccc(O)c(O)c1)c1ccccc1	7%	-5%
CCOc1c(Cl)cc(C(=O)N(Cc2ccc(N(C)C)cc2)Cc2ccco2)cc1Cl	u	-7%
COC(=O)c1sc(NC(=O)c2cc3nc(-c4ccc(Br)cc4)cc(C(F)(F)F)n3n2)c(C(=O)OC)c1C	-10%	1%
O=C(CSc1nc2ccccc2[nH]1)N1c2ccccc2Sc2ccccc21	-3%	-6%
CCc1ccccc1NC(=O)Cn1c(=O)n(Cc2ccco2)c(=O)c2ccccc21	0%	-2%
CCOc1ccc(NC(=O)c2cnn3c2NC(C)=C(C(=O)Nc2ccc(Cl)cc2)C3c2ccc(OC)c(OC)c2)cc1 (stereo not drawn)	12%	-1%
C=C(C)[C@@H]1CCC2(C(=O)O)CC[C@]3(C)[C@H](CC[C@@H]4[C@@]5(C)CCC(=O)C(C)(C)[C@@H]5CC[C@]43C)[C@@H]12 (stereo partly drawn)	5µM*	2%
CC(C)Nc1ccc(Nc2ccccc2)cc1	32µM*	-3%
COc1ccc(-c2cc(=O)oc3cc(OCC(C)=O)ccc23)cc1	-7%	-5%
Fc1ccc(-c2csc(=Nc3cccc(C(F)(F)F)c3)n2Cc2ccc3c(c2)OCO3)cc1	-5%	-1%
CCc1cccc(CC)c1NC(=O)c1ccc2c(c1)CCN2S(=O)(=O)c1ccccc1	-3%	-2%
N#Cc1ccsc1NC(=O)CSc1ncnc2ccccc12	16µM*	-8%
COc1ccc(OCCCn2cc(/C=C3/C(=N)N4C=C(C)SC4=NC3=O)c3ccccc32)cc1	25µM*	-3%
COc1cccc(C(=O)Nc2c3c(nn2-c2ccc(C)cc2C)CS(=O)(=O)C3)c1OC	-1%	-1%
Cc1ccc(OCc2nc(-c3ccc(-n4cccc4)cc3)no2)cc1C	25µM*	4%
CC(C)C[C@@H](CC(=O)N[C@@H](CCC(=O)O)CC(=O)O)NC(=O)[C@@H]1CNCC[C@H]1NC(=O)C[C@H](CCCN)NC(=O)C[C@H](CO)NC(=O)[C@@H]1CCCC[C@H]1N	2%	8%
CCOC(=O)c1sc2ccccc2c1S(=O)(=O)N1CCN(c2cc(C)ccc2C)CC1	20µM*	-4%
CCC(C)C(=O)Nc1nc(C)c(-c2csc(Nc3cc(OC)ccc3OC)n2)s1 (stereo not drawn)	-20%	-6%
CC1(CC(=O)O)O[C@H]2CCCCC[C@H]2O1 (stereo partly drawn) (tested in a mixture with another compound)	1%	16%
O=C(CSc1nnc(-c2ccccc2)c(-c2ccccc2)n1)NCc1ccco1	u	-12%
O=C(CSc1nc(-c2ccccc2)cs1)Nc1nccs1	25µM*	5%
COc1ccccc1C(=O)NCC(=O)OCC(=O)c1ccc2c(c1)-c1ccccc1C2	10µM*	u
CN(c1ccc(OCC(=O)Nc2nc(-c3ccccc3)cs2)cc1)S(=O)(=O)c1ccc(F)cc1	7.9µM*	0%
SMILES	Cruzain noTriton	Cruzain Triton
CC1O[C@@H](O[C@@H]2C(O)C[C@H](O[C@@H]3C(O)C[C@@H](OC4CC[C@@]5(C)C6CC(O)[C@@]7(C)C(C8=CC(=O)OC8)CC[C@@]7(O)C6CC[C@@H]5C4)OC3C)OC2C)CC(O)[C@H]1O (stereo partly drawn)	u	-1%
CCOC(=O)c1ccccc1NC(=O)c1sc2ccccc2c1Cl	5%	-1%
Cc1cc(C)cc(N(C)S(=O)(=O)c2nnc(NC(=O)COc3ccc(C)c(C)c3)s2)c1	-2%	-3%
CCN(CC)c1ccc(C(=O)NCc2nc3cccnc3n2Cc2ccc(C)cc2)cc1	-16%	-7%
COc1ccc(N(CC(C)C)S(=O)(=O)c2nnc(NC(=O)c3cccs3)s2)cc1	12%	-8%
Cc1ccc(C(=O)NC(=C(Cl)Cl)S(=O)(=O)c2ccc(C)cc2)cc1	11%	-2%
CC(C)c1ccc(NC(=O)CN2C=NS(=O)(=O)c3ccccc32)cc1	19%	4%
O=C(/C=C/c1cccs1)N1CCOCC1	6.3µM*	-6%
Cc1ccsc1C(=O)OCC(=O)Nc1ccc(Cl)cc1C(F)(F)F	-3%	3%
